# The list is not random: actives were taken first. Their share in the collection is about 2.4%.
# POLI inh: qHTS for Inhibitors of Polymerase Iota; Pol iota fluorescent replication assay, 10 min; Potency, µM (highest dose often 115 µM), without a hit: top-dose activity, negative = inhibition, usual class: inhibitors; 390,000 compounds, 1% hits; AID 588590, 2011
#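 Fluorescent replication assay read twice, at 0 min and 10 min after adding 50 nM (final) substrate. Enzyme (10 nM) and compounds were first incubated 15 min at room temperature; enzyme-free buffer wells were negative controls.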
# FEN1 inh: qHTS Assay for the Inhibitors of Human Flap endonuclease 1 (FEN1) | 390,000 compounds, 0.35% hits | Potency, µM (series often up to 114 µM), for the others: at the highest dose activity change, negative = inhibition, hits mostly inhibitors | Recombinant FEN1 flap cleavage, fluorescence, 15 min; also: % is scaled to controls: 0 for no effect and ±100 for the full control effect; nearly all actives have a fitted effect of over 65% in size
#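 Enzyme 10 nM, 15 min RT preincubation with compound; start with substrate 50 nM final; reads at 0 and 15 min; qHTS titration, four-parameter Hill fit.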
# Pol beta inh: qHTS Assay for Inhibitors of DNA Polymerase Beta. P06746. 340,000 compounds, 1.3% hits. Potency, µM (highest dose often 114 µM), for inactives: at the highest dose activity change, negative = inhibition, actives largely listed as inhibitors. Pol beta primer extension/strand displacement, fluorescence kinetic. AID 485314, 2010; also: % is scaled to controls: 0 for no effect and ±100 for the full control effect
#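 Human Pol beta at 10 nM; strand-displacement substrate 50 nM final. Compound exposure 15 min at room temperature before start, reaction 10 min at room temperature.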
# Pol kappa inh: qHTS for Inhibitors of Polymerase Kappa; DNA polymerase kappa (Homo sapiens), Q9UBT6; purified Pol kappa, fluorescent DNA synthesis assay, 10 min; Potency, µM (top dose mostly 107 µM), inactives show top-dose activity, negative = inhibition, usual class: inhibitors; 400,000 compounds, 0.53% hits; AID 588579, 2011; also: % is scaled to controls: 0 for no effect and ±100 for the full control effect
#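 Activity was followed as the change in fluorescence between reads at 0 and 10 min after starting the reaction with 50 nM substrate. Beforehand, 10 nM polymerase had been preincubated with compound for 15 min at room temperature.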
# WRN helicase inh: qHTS for Inhibitors of WRN Helicase | Bifunctional 3'-5' exonuclease/ATP-dependent helicase WRN (Homo sapiens), Q14191 | WRN helicase unwinding, fluorescent forked duplex, kinetic | Potency, µM (titrated, usually from 114 µM), inactives show top-dose activity change, negative = inhibition, hits mostly inhibitors | 360,000 compounds, 0.46% hits | AID 651768, 2012; also: % is scaled to controls: 0 for no effect and ±100 for the full control effect; nearly all actives have a fitted effect of over 55% in size
#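 WRN at 20 nM final preincubated with compound 15 min at room temperature; reaction started with 100 nM fluorophore/quencher forked duplex oligonucleotide and 2 mM ATP final. Unwinding followed kinetically by red fluorescence (ex 525, em 598 nm).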
# Pol eta inh: qHTS for Inhibitors of Polymerase Eta; DNA polymerase eta (Homo sapiens), Q9Y253; recombinant Pol eta, fluorescent DNA replication assay; Potency, µM (highest dose often 114 µM), inactives show at the highest dose activity change, negative = inhibition, actives largely listed as inhibitors; 390,000 compounds, 1.2% hits; AID 588591, 2011; also: % is scaled to controls: 0 for no effect and ±100 for the full control effect
#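 Pol eta at 10 nM preincubated with compounds 15 min at room temperature; reaction started with fluorescent substrate (50 nM final) and read kinetically at 0 and 10 min.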
# * hit, by the source's call; ? = inconclusive; nt = no result given; [ ] = remark or other dose. Calls follow the shape of the dose curve; as a rule, active = well fitted curve in the direction sought with a large enough effect; inconclusive = small, poorly fitted or top-dose-only effect, or another doubt; inactive = no such curve, though single readings can be large; an effect the other way counts as inactive or inconclusive. Potency is read from the fitted curve at half-maximal effect.
SMILES,POLI inh,FEN1 inh,Pol beta inh,Pol kappa inh,WRN helicase inh,Pol eta inh
Cc1ccc(-c2cc(C(=O)N(Cc3ccccc3)Cc3ccco3)no2)cc1F,4.9%,4.4%,1.5%,11.2%,nt,-16.3%
COc1cccc(NC(=O)Cn2nnc(C(=O)Nc3ccccc3)c2N)c1,0.2%,2.7%,8.0%,-13.2%,-3.6%,-4.8%
O=C(N/N=C/c1cccnc1)c1cccc(NC(=O)c2ccc(Cl)cc2)c1,?,-27.7%,39.8µM*,-19.7%,?,?
O=C1c2c(O)cc(O)cc2O[C@H](c2ccc(O)c(O)c2)C1O (stereo partly specified),nt,nt,nt,1.34µM*,nt,nt
O=C(N/N=C\c1ccco1)c1cncc(Br)c1,nt,nt,-21.6%,nt,nt,nt
O=[N+]([O-])c1cccc2cn[nH]c12,-8.6%,?,-0.6%,-11.3%[60.1 µM],4.1%,-10.4%
CCc1cnc2c(c1SCC(=O)Nc1ccc(OC)c(OC)c1)c(=O)n(C)c(=O)n2C,14.9%,-0.2%,17.1%,-3.1%[60.1 µM],nt,-15.5%
COc1cccc(NC(=O)c2sc3nc(C)c(C(=O)Nc4ccc(Cl)cc4)c(-c4ccc(Br)cc4)c3c2N)c1,?,5.8%,38.1%,-10.6%,nt,-16.9%
CN(C)c1ccc(/C=C/c2sc3ccccc3[n+]2Cc2ccccc2)cc1,79.4µM*,?,nt,?,nt,nt
COc1ccc2ccc3c(c2c1)N=C[C@]1(O3)N(C)c2ccccc2C1(C)C,?,?,13.6%,-7.6%,11.2µM*,70.8µM*
Cn1cc(-c2cc3n(n2)CCC(=O)N3CCCC(=O)Nc2ccc(Cl)cc2)c2ccccc21,89.1µM*,9.5%,?,2.5%[60.1 µM],nt,-11.0%
Cc1nn(-c2ccc(N3CCCCC3)nn2)c(C)c1CCC(=O)Nc1ccc(F)cc1F,4.5%,12.9%,1.3%,0.0%,nt,-14.9%
CCN(Cc1cccc(S(=O)(=O)O)c1)c1ccc(C(=C2C=CC(=[N+](CC)Cc3cccc(S(=O)(=O)O)c3)C=C2)c2ccccc2S(=O)(=O)[O-])cc1,?,31.6µM*,nt,7.94µM*,nt,nt
Cc1ccc(NC(=O)C(=O)NCC(c2ccc3c(c2)OCO3)N2CCOCC2)c(C)c1 (stereo unspecified),-13.8%,11.9%,1.1%,2.0%[60.1 µM],nt,-20.0%
O=C(O)CN1C(=O)/C(=C\c2cc(Br)ccc2OCc2ccc(Cl)cc2Cl)SC1=S,?,-24.9%,22.4µM*,11.1%,-6.4%,?
COc1cccc(NC(=O)Cn2nc(C)c3c(C)n(-c4ccccc4)nc3c2=O)c1,89.1µM*,-3.5%,7.2%,-13.5%[60.1 µM],nt,-4.6%
[S-]c1nnc(-c2ccc(Br)cc2)n1-c1ccccc1.[Zn+2],2.82µM*,1.3%,0.0%,-1.1%,3.3%,5.6%
O=C(NNC(=O)c1ccccc1Br)c1ccc(Cl)c(Cl)c1,13.7%,2.6%,1.0%,-6.6%,-2.1%,-7.5%
Cc1c(Cl)cnc(NC(=O)COC(=O)C2CC2)c1Cl,-13.8%,10.0%,nt,-23.8%,4.5%[11.6 µM],?
CCN(CC(=O)NC(C)(C)C)Cc1cc(=O)n2c(-c3ccccc3)csc2n1,44.7µM*,0.4%,?,-41.9%,-17.0%,?
CC1(c2ccccc2)CC(C)(C)N(C(=O)c2ccccc2Cl)c2ccccc21 (stereo unspecified),1.4%,9.2%,-9.7%,-12.9%,nt,-15.6%
O=C(O)c1ccc(N=Nc2c(O)[nH]c3ccc(Br)cc23)cc1,-11.8%,-12.4%,0.7%,-6.7%,-12.8%,?
NS(=O)(=O)c1ccc(N/N=C/c2ccc(O)cc2O)c([N+](=O)[O-])c1,50.1µM*,-24.3%,25.1µM*,?,?,?
O=C(/C=C\c1ccco1)Nc1cc([N+](=O)[O-])ccc1F,9.7%,-0.9%,-9.8%,-14.1%,7.0%,1.6%
Cc1[nH]n(-c2ccccc2)c(=O)c1C(c1ccc(O)c([N+](=O)[O-])c1)c1c(C)[nH]n(-c2ccccc2)c1=O,?,?,nt,-32.3%,?,28.2µM*
SMILES,POLI inh,FEN1 inh,Pol beta inh,Pol kappa inh,WRN helicase inh,Pol eta inh
N#CC1=C(N)Oc2n[nH]c(-c3cccs3)c2C1c1ccoc1 (stereo unspecified),?,?,-17.0%,-20.5%,44.7µM*,?
CCCS(=O)(=O)N1CCN(Cc2ccccc2OCC)CC1,6.8%,-6.9%,89.1µM*,-8.6%,6.7%,-3.5%
O=C(/C=C/c1ccco1)OCn1nnc2ccccc2c1=O,29.3%,-2.2%,20µM*,-3.6%,-3.0%,-5.2%
CC1Cc2ccccc2N1C(=O)COC(=O)c1ccc(N(C)C)cc1 (stereo unspecified),12.6µM*,-8.5%,nt,50.1µM*,56.2µM*,7.94µM*
Cc1cc(C)cc(-n2ccn(CC(=O)Nc3cc(C)ccc3C)c(=O)c2=O)c1,39.2%,2.1%,0.0%,-7.4%,nt,-14.6%
O=C1/C(=C\c2ccco2)CCC/C1=C\c1ccco1,2.82µM*,?,7.08µM*,8.91µM*,15.8µM*,?
Cc1c(C)n(C)c2ccc(C(=O)NCCc3ccc(Cl)cc3)cc12,-7.9%,0.2%,-29.1%,-13.9%,nt,-12.0%
COc1ccc(Cl)cc1NC(=O)C1CCN(S(=O)(=O)c2ccc3c(c2)CC(C)N3C(C)=O)CC1 (stereo unspecified),0.2%,16.4%,-23.1%,-0.6%,nt,-14.4%
CCc1ccc(-n2c(=O)c3ccccc3n(CC(=O)NCCc3ccc(OC)c(OC)c3)c2=O)cc1,-5.6%,-14.3%,15.0%,-16.6%,nt,-8.1%
O=C(CSc1nc2c(oc3ccccc32)c(=O)n1-c1ccccc1)Nc1ccc(F)c(Cl)c1,13.0%,-0.3%,13.6%,1.9%,nt,-10.5%
Cc1ccc(CSC2=Nc3ccccc3C3=NC(CC(=O)NCc4ccco4)C(=O)N23)cc1 (stereo unspecified),?,-13.4%,25.1µM*,?,-20.1%,?
CCOc1ccc(CNS(=O)(=O)c2c(C(=O)N3CCC(C)CC3)c(C)n(C)c2C)cc1OC,36.6%,-1.3%,6.2%,-6.7%[60.1 µM],nt,-15.4%
c1cc(N2CCCCC2)nc(N2CCCCC2)n1,40.7%,-6.5%,nt,-8.5%,7.2%,-12.1%
CCOC(=O)c1c(C)[nH]c(C)c1S(=O)(=O)N(C)CC(=O)Nc1ccc(C)cc1Br,21.0%,-3.4%,-23.8%,-9.2%,nt,-22.1%
O=C(Nc1ccccc1)N1CCC2(CC1)CCN(S(=O)(=O)c1ccccc1)CC2,nt,nt,nt,0.1%[60.1 µM],nt,nt
O=C(NCCc1ccc(F)cc1)c1ccc(Cl)c(S(=O)(=O)N2CCOCC2)c1,?,9.0%,nt,-29.4%,3.3%[11.6 µM],44.7µM*
O=C(Nc1nc(-c2ccccn2)cs1)c1ccco1,-0.2%,-5.4%,?,-20.9%,-13.8%,?
Cc1ccc(S(=O)(=O)Cc2ccc(C(=O)N3CCN(Cc4ccccc4)CC3)o2)cc1,nt,nt,25.1µM*,nt,nt,nt
Oc1ccc(/C=N/Nc2ccnc3cc(Cl)ccc23)c(O)c1O,?,44.7µM*,14.1µM*,44.7µM*,?,?
